The values below come from PubChem BioAssay (NCATS).

The nature of test [1]: qHTS profiling for inhibitors of Plasmodium falciparum proliferation (AID 504749).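 As to activity, negative = inhibition: 0% = DMSO vehicle and full inhibition = artemisinin control.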 As to all read-outs here: nearly all actives have a fitted effect of over 60% in size. The following applies: P. falciparum in erythrocytes, SYBR Green DNA, 72 h; for activity, negative = inhibition: at 28.7 µM (top of the series). The procedure, abridged: (§1)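 Infected RBCs, 0.3% parasitemia/2.5% Hct final; cpd 72 h, 37 C, 5% CO2; lysis buffer with saponin/triton/SYBR Green I, o/n RT dark; FI 485/535; norm. to artemisinin (0.29 uM) and DMSO.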
On the technique in general: In qHTS, concentration-response curves come from the screen itself.

In another test the test system is 3D7. Described as above. The following applies: P. falciparum in erythrocytes, SYBR Green DNA, 72 h; series mostly up to 28.7 µM. The procedure, abridged:
as §1

Another test concerns 7G8. The test is described as above. The following applies: P. falciparum in erythrocytes, SYBR Green DNA, 72 h; series mostly up to 28.7 µM. The procedure, abridged:
as §1

A further test relates to AA1029. Described as above. The following applies: P. falciparum in erythrocytes, SYBR Green DNA, 72 h; series mostly up to 28.7 µM. The procedure, abridged:
as §1

Another test relates to AS120. The test is described as above. The following applies: P. falciparum in erythrocytes, SYBR Green DNA, 72 h; series mostly up to 28.7 µM. The essentials: as §1
The test system of another test is ATS189. Described as above. The following applies: P. falciparum in erythrocytes, SYBR Green DNA, 72 h; series mostly up to 28.7 µM. The procedure, abridged:
as §1

Records with an inconclusive call do not appear. Unmarked numbers belong to inactive results. Active and inactive are the calls of the source. Calls follow the shape of the dose curve; as a rule, active = well fitted inhibition curve with a large enough effect; inconclusive = small, poorly fitted or top-dose-only effect; inactive = flat fitted curve, though single readings scatter.
Potency is read from the fitted curve at half-maximal effect.

Regarding `COc1ccccc1N1CCNCC1`, the activity, negative = inhibition is -0.986% in test [1] (parasite line A) and 0.847% in test [1] (parasite line B). The Potency result in the test on 3D7, in the test with 7G8, in the test on AA1029, with AS120 and in the test on ATS189 was “inactive” in each case.

As for `CC(C)(C)CC(C)(C)c1ccc(O)cc1`, in test [1] (parasite line A), the activity, negative = inhibition was -18.1%. Besides, the Potency result in the test on 3D7, in the test on AA1029 and with ATS189 was “inactive” each time. Besides, the Potency in the test with 7G8 was 12.6 µM (active).

In the case of `CCOC(=O)C1(c2ccccc2)CCN(CCC(C#N)(c2ccccc2)c2ccccc2)CC1`, the Potency is 2.51 µM (active) in test [1] (parasite line A); 3.16 µM (active) in test [1] (parasite line B); 2.51 µM (active) with 3D7; 2.24 µM (active) in the test on 7G8; 3.16 µM (active) with AA1029; 2.24 µM (active) in the test on AS120. The Potency in the test on ATS189 is 3.55 µM (active).

For `NP(N)(=O)NC(=O)c1ccc(F)cc1`, the values for the activity, negative = inhibition in test [1] (parasite line A) and in test [1] (parasite line B) were -1.33% and 3.8%, respectively. Also, the Potency result with 3D7, in the test with 7G8, with AA1029, in the test with AS120 and in the test on ATS189 was “inactive” each time.

For the compound `O=c1[nH]c2ccccc2n1C1CCN(CCCC(c2ccc(F)cc2)c2ccc(F)cc2)CC1`, the activity, negative = inhibition in test [1] (parasite line B) is -29.2%. In addition, the Potency in the test on 3D7 was 15.8 µM (active). For the same compound, the Potency entry with AA1029 and in the test on ATS189 was “inactive” throughout.

Regarding `CC[C@@H](CO)NC(=O)[C@@H]1C=C2c3cccc4[nH]cc(c34)C[C@H]2N(C)C1`, the activity, negative = inhibition in test [1] (parasite line A) is 17.2%; in test [1] (parasite line B), 1.58%. Moreover, the Potency entry in the test on 3D7, with AA1029, in the test on AS120 and in the test on ATS189 was “inactive” each time.

As to `CN1CCN(C(=O)O[C@H]2c3nccnc3C(=O)N2c2ccc(Cl)cn2)CC1`, the activity, negative = inhibition in test [1] (parasite line A) was -9.31%; in test [1] (parasite line B), -0.974%. In addition, the Potency entry with 3D7, with 7G8, in the test on AA1029, in the test with AS120 and in the test on ATS189 was “inactive” each time.

Take `CCN(CC)CCN1C(=O)CN=C(c2ccccc2F)c2cc(Cl)ccc21`: the activity, negative = inhibition was -1.62% in test [1] (parasite line A) and -4.36% in test [1] (parasite line B). Moreover, the Potency result in the test with 3D7 and in the test with AS120 was “inactive” in each case.

As for `Oc1ccc(Cl)cc1Cc1ccccc1`, the activity, negative = inhibition in test [1] (parasite line A) was -17.6%. Also, the figures for the Potency in the test with 7G8 and in the test with AS120 were 2 µM (active) and 8.91 µM (active), respectively.

Regarding `CC(=O)[C@H]1CC[C@H]2[C@@H]3CC[C@H]4C[C@H](O)CC[C@]4(C)[C@H]3C(=O)C[C@]12C`, the activity, negative = inhibition in test [1] (parasite line A) was 10.2%; in test [1] (parasite line B) it was 12.3%. Also, the Potency result in the test on 3D7, in the test with 7G8, with AA1029, with AS120 and in the test on ATS189 was “inactive” each time.

Regarding `CCC(COC(=O)c1cc(OC)c(OC)c(OC)c1)(c1ccccc1)N(C)C` (configuration not stated), the values for the activity, negative = inhibition in test [1] (parasite line A) and in test [1] (parasite line B) were -11.1% and -13.8%, respectively. For the same compound, the Potency result in the test with 3D7, in the test on 7G8, in the test on AA1029, in the test with AS120 and in the test with ATS189 was “inactive” throughout.

Turning to `CCC(C(N)=O)N1CCCC1=O` (configuration not stated), the figures for the activity, negative = inhibition in test [1] (parasite line A) and in test [1] (parasite line B) were 2.96% and 6.9%, respectively. For the same compound, the Potency entry in the test with 3D7, with 7G8, in the test with AA1029, in the test with AS120 and in the test on ATS189 was “inactive” each time.

As for `c1ccc(C2CC2)c(OCC2=NCCN2)c1`, the activity, negative = inhibition was 6.76% in test [1] (parasite line A) and 4.47% in test [1] (parasite line B). Moreover, the Potency result in the test with 3D7, in the test with AA1029, in the test with AS120 and in the test on ATS189 was “inactive” each time.

Consider `Cc1ncc(CNC(=O)N(CCCl)N=O)c(N)n1`, for which the activity, negative = inhibition was 6.89% in test [1] (parasite line A) and 3.28% in test [1] (parasite line B). The Potency entry with 3D7, in the test on 7G8, with AA1029, in the test on AS120 and in the test on ATS189 was “inactive” in each case.

As to `FC(F)(F)c1cccc(C2=CCN(CCc3ccc4ccccc4c3)CC2)c1`, the activity, negative = inhibition in test [1] (parasite line A) was -13.7%; in test [1] (parasite line B) it was -28.6%. Besides, the Potency entry in the test on 3D7, in the test with 7G8, with AA1029, with AS120 and in the test on ATS189 was “inactive” in each case.

As for `C#CCOC(C(=O)OCCN(C)C)(c1ccccc1)c1ccccc1`, the figures for the activity, negative = inhibition in test [1] (parasite line A) and in test [1] (parasite line B) were -0.224% and 7.7%, respectively. Further, the Potency entry in the test on 3D7, in the test with AS120 and with ATS189 was “inactive” each time. Besides, the Potency with 7G8 is 10 µM (active).

Regarding `CN1C(=S)CN=C(c2ccccc2)c2cc(Cl)ccc21`, the figures for the activity, negative = inhibition in test [1] (parasite line A) and in test [1] (parasite line B) were -4.94% and 2.35%, respectively. Also, the Potency entry in the test with 3D7, in the test on 7G8, in the test on AA1029, with AS120 and in the test on ATS189 was “inactive” in each case.

For `CCC1(C2=NCCN2)Cc2ccccc2O1` (configuration not stated), the activity, negative = inhibition was 5.76% in test [1] (parasite line A) and 6.35% in test [1] (parasite line B). For the same compound, the Potency result in the test on 3D7 was “inactive”. Also, the Potency with AA1029 was 11.2 µM (active); in the test on ATS189, 7.94 µM (active).

As to `CC(C)NCC(O)c1ccccc1Cl` (configuration not stated), the Potency is 11.2 µM (active) in test [1] (parasite line B), 4.47 µM (active) in the test on 7G8, 4.47 µM (active) with AA1029 and 12.6 µM (active) in the test on AS120.

Regarding `COc1ccc(C(CN(C)C)C2(O)CCCCC2)cc1` (configuration not stated), the activity, negative = inhibition in test [1] (parasite line A) was 4.2%; in test [1] (parasite line B) it was -12.5%. In addition, the Potency entry in the test on 3D7, with 7G8, in the test on AA1029, in the test on AS120 and with ATS189 was “inactive” throughout.

Consider `c1ccc2c(c1)Nc1ccccc1S2`, for which the Potency with 3D7 is 4.47 µM (active). Moreover, the Potency entry in the test on AS120 is “inactive”.

As for `Clc1ccc(COC(Cn2ccnc2)c2ccc(Cl)cc2Cl)cc1` (configuration not stated), the Potency in test [1] (parasite line A) is 3.55 µM (active); in test [1] (parasite line B), 2.51 µM (active); with 3D7, 3.16 µM (active); in the test with 7G8, 0.398 µM (active); in the test on AA1029, 4.47 µM (active); in the test with AS120, 1 µM (active). Also, in the test with ATS189, the Potency is 3.16 µM (active).

`c1ccc2c(c1)OCC(C1=NCCN1)O2` (configuration not stated): the activity, negative = inhibition in test [1] (parasite line A) was -17.7%; in test [1] (parasite line B), -17.9%. The Potency entry with AA1029, in the test on AS120 and in the test with ATS189 was “inactive” in each case.

In the case of `CC(C)(C)NCC(O)c1cc(Cl)c(N)c(Cl)c1` (configuration not stated), the activity, negative = inhibition in test [1] (parasite line A) is -4.99%. For the same compound, the Potency entry with 3D7 is “inactive”. Also, the Potency in the test on 7G8 is 7.94 µM (active).
